This is an account of results in PubChem BioAssay AID1851 (National Center for Advancing Translational Sciences (NCATS), 2009).

As usually defined, the AC50 is the concentration at which the activity in the assay is half-maximal.

Molecules are shown by their SMILES. About 5,100 (32%) of roughly 16,000 compounds were called active. Roughly 25% stayed inconclusive and do not appear here. The list shows a part of the results. A number with no mark means an inactive call. Calls follow the shape of the dose curve; as a rule, active = well fitted curve in the direction sought with a large enough effect; inconclusive = small, poorly fitted or top-dose-only effect, or effect the other way; inactive = no such curve, though single readings can be large or run the other way.
% is scaled to controls: 0 for no effect and ±100 for the full control effect.

The target in this assay is Cytochrome P450 3A4 (Homo sapiens) (UniProt P08684). Kind of assay: Cytochrome panel assay with activity outcomes. To be noted: recombinant CYP, pro-luciferin dealkylation, luminescence, p450-cyp3a4; series mostly up to 57.1 µM; activity, negative = inhibition: at the top concentration.
Cytochrome P450 3A4 (Homo sapiens), sequence (P08684 whole entry, looked up): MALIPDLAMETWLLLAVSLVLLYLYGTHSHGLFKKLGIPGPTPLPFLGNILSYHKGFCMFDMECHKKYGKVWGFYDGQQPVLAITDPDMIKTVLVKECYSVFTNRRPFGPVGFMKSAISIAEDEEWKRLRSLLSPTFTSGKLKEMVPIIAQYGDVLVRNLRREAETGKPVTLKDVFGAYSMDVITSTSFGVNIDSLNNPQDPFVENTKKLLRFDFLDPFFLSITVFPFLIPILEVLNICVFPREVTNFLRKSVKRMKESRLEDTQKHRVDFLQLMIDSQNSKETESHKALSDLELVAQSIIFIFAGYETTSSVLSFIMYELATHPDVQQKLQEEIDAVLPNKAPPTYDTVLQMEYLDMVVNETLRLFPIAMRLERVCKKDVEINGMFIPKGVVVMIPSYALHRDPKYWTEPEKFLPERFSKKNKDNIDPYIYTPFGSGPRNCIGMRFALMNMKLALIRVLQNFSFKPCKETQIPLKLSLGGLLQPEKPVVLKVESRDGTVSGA
As for `CN1CCN(c2ncnc3ccc(-c4ccccc4C#N)cc23)CC1`, the half-maximal activity concentration (AC50) is 15.8 µM (active). Take `COC(=O)C1=C(CSc2nncn2C)NC(=O)NC1c1ccc(F)cc1` (stereo not drawn): the “activity, negative = inhibition” value was -6.15%.

Take `CNC[C@@H](SC)c1ccc(O)c(O)c1`: the activity, negative = inhibition was -6.87% [at 11.4 µM].

As to `N[C@@H]1[C@@H]2[C@@H]3C[C@H]4N(CC[C@@]14C(=O)C(=O)O)CC3=CCO[C@@H]2CC(=O)O`, the activity, negative = inhibition was -11.7% [at 11.4 µM]. As to `N#Cc1cccc(-c2cncnc2-n2ccnc2)c1`, the AC50 is 2.51 µM (active).

`CC(C)Cc1nnc(NC(=O)c2ccc([N+](=O)[O-])cc2)s1`: the “activity, negative = inhibition” value was 17.9%. For `COc1ccc(CNc2ncnc3ccc(-c4ccccc4CN(C)C)cc23)c(OC)c1`, the half-maximal activity concentration (AC50) is 7.94 µM (active).

As for `CCN(c1ccccc1)c1cc(NC)[n+](C)c(C)n1`, the “activity, negative = inhibition” value is 4.33%.

On to `Cc1nc2cnc(Oc3ccccc3)nc2n(Cc2cccs2)c1=O`, for which the half-maximal activity concentration (AC50) is 10 µM (active).

In the case of `Oc1ccc(CNCc2ccccc2)c2cccnc12`, the activity, negative = inhibition is -8.41% [at 11.4 µM]. On to `Cc1ccc(C2CC(=O)c3cnc(N4CCc5ccccc5C4)nc3C2)cc1` (stereo not drawn), for which the activity, negative = inhibition was -6% [at 2.29 µM].

`Cc1cc2ccccc2c[n+]1CC(O)C[n+]1cc2ccccc2cc1C`: the “activity, negative = inhibition” value was -6.74% [at 11.4 µM]. As to `CCCCC(=O)NCCc1c(Cc2ccccc2)[nH]c2ccccc12`, the AC50 is 0.794 µM (active).

With `O=C(NCCCN1CCc2ccccc2C1)Nc1ccc(Cl)cc1`, the “activity, negative = inhibition” value was 18.3%. Turning to `O=C(O)CNCCc1ccccc1`, the activity, negative = inhibition is -11.1% [at 11.4 µM]. `COC(=O)Cn1nc(-c2ccccc2)n(-c2ccccc2)c1=S`: the “activity, negative = inhibition” value is 14.3%.

For `CN(C)Cc1ccc(O)c(CN(C)C)n1`, the “activity, negative = inhibition” value is -18.2% [at 11.4 µM]. Consider `Cc1cc(C(=O)OC2CCOC2=O)c2ccccc2n1` (stereo not drawn), for which the activity, negative = inhibition was -7.34% [at 11.4 µM]. Consider `O=c1c(Cc2ccccc2)c(O)nc2n1CCS2`, for which the “activity, negative = inhibition” value is -2.9% [at 2.29 µM]. Take `CCOC(=O)Cc1csc(NS(=O)(=O)c2ccccc2)n1`: the activity, negative = inhibition is 6.45% [at 2.29 µM].

`COc1ccc(O[C@H]2C=C[C@@H](c3ccccc3)O[C@H]2CO/N=C(/C)CCC(=O)OC[C@@H]2O[C@H](c3ccccc3)C=C[C@@H]2Oc2ccc(OC)cc2)cc1`: the concentration at half-maximal activity (AC50) is 3.98 µM (active). `O=C1c2c(O)cc(O)cc2O[C@@H](c2ccc(O)c(O)c2)[C@H]1O`: the AC50 is 10 µM (active).

For the molecule `N[C@@H](Cc1cc(-c2ccc(Cl)cc2Cl)cc(CP(=O)(O)O)c1O)C(=O)O`, the “activity, negative = inhibition” value is -5.32%. In the case of `Cc1nc2cnc(N3CCNCC3)nc2n(Cc2cccs2)c1=O`, the AC50 was 3.16 µM (active).

As to `COCCCNCC(=O)c1c(N)n(Cc2ccccc2)c(=O)n(C)c1=O`, the activity, negative = inhibition was -9.63% [at 2.29 µM].

Take `CC(C)c1cccc2cc3c(nc12)-c1cccc(=O)n1C3`: the AC50 is 15.8 µM (active). For the molecule `CN(C)c1ccc(-c2cncnc2-n2ccnc2)cc1`, the half-maximal activity concentration (AC50) was 2.51 µM (active). As for `Cc1cnc(CNc2ncnc3ccc(-c4ccccc4C)cc23)cn1`, the concentration at half-maximal activity (AC50) was 3.98 µM (active). Regarding `COc1ccc2[nH]cc(CCNc3ccnc(-c4ccccc4C)n3)c2c1`, the AC50 is 3.16 µM (active). Take `CCCSC1=C(C#N)C(c2cccnc2)C(C(=O)OCC)=C(c2ccccc2)N1` (stereo not drawn): the AC50 was 11.2 µM (active). For the molecule `NC(=O)/C(=N\O)c1ccccc1`, the “activity, negative = inhibition” value was -20.2%. Turning to `CC(=O)NS(=O)(=O)c1ccc(NC(=O)NC2CCCCC2)cc1`, the “activity, negative = inhibition” value is -6.87%. For `CCc1nc2c(c(SC)nn2-c2ccccc2)c(N)c1C(=O)OC`, the activity, negative = inhibition was -21.9% [at 11.4 µM]. `S=C(S)NCCCn1ccnc1`: the half-maximal activity concentration (AC50) is 1.58 µM (active). As to `Cc1ccccc1-c1nc(N2CCNCC2)c2ccccc2n1`, the concentration at half-maximal activity (AC50) is 25.1 µM (active). Turning to `COc1ccc(Cc2nc3ccc(S(=O)(=O)N4CCOCC4)cc3[nH]2)cc1OC`, the concentration at half-maximal activity (AC50) is 12.6 µM (active). With `Cc1ccc(/C(O)=C2/C(=O)C(=O)N(CCCn3ccnc3)C2c2ccccn2)cc1` (stereo not drawn), the “activity, negative = inhibition” value is -23.3%. The same measure, in the same setting: the same measure for `NCCNCC1CCNCC1`: -29.4% [at 11.4 µM]. Regarding `CCc1cccc(C)c1NC(=O)CSc1nc2ccc(N3C(=O)c4ccccc4C3=O)cc2s1`, the AC50 is 4.47 µM (active).

Turning to `N[C@@H](Cc1cc(CP(=O)(O)O)cc(-c2ccccc2Cl)c1)C(=O)O`, the “activity, negative = inhibition” value is -15.5%.

`Cc1ccc(C(=O)C(OC(=O)CNS(=O)(=O)c2ccccc2)c2ccccc2)cc1` (stereo not drawn): the AC50 is 14.1 µM (active).

On to `COCCNC(=O)C1CC(c2cccc(OC)c2)=NO1` (stereo not drawn), for which the “activity, negative = inhibition” value is -28.1%. As for `c1ccc(N2CCN(CCCOc3ccc4c(c3)OCO4)CC2)cc1`, the half-maximal activity concentration (AC50) is 3.16 µM (active). Regarding `COCCNC(=O)[C@H](C)[C@@H]1C[C@@]1(C)[C@@H](NC(=O)OCc1ccccc1)c1ccccc1`, the AC50 was 7.94 µM (active). On to `CCNc1ncc2nc(-c3ccccc3)c(=O)n(C)c2n1`, for which the “activity, negative = inhibition” value was -26.1%.

With `CCn1c(=O)[nH]c2ccccc21`, the “activity, negative = inhibition” value is -7.93%.

For `CC(C)C(NS(=O)(=O)c1cccs1)C(=O)NCCN1CCN(c2ccccc2)CC1` (stereo not drawn), the AC50 is 5.01 µM (active). On to `Cc1cc(C)cc(OCC(=O)Nc2ccc3c4c(cccc24)CC3)c1`, for which the “activity, negative = inhibition” value is -27%.
